These results are taken from PubChem BioAssay (NCATS).

Assay [1] in a line: Cell Viability - LYMP2-007 (AID 979).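 Note: cells exposed to compound for 24 h before reading; nearly all actives have a fitted effect of over 60% in size.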 The method, boiled down:
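Human lymphoblastoid LYMP2-007 cells (2500/well) preincubated 5 h at 37 C, then treated 24 h at 37 C in complete medium. Viability by CellTiter-Glo ATP luminescence after 30 min at room temperature; AC50 from Hill fits.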

Assay [2] in a line: Cell Viability - LYMP2-010 (AID 981). Note: nearly all actives have a fitted effect of over 55% in size. The method in brief:
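Human lymphoblastoid LYMP2-010 cells (2500/well) treated 24 h at 37 C in complete medium; viability read as intracellular ATP by CellTiter-Glo luminescence. AC50 from Hill fits of concentration-response data; tetraoctylammonium bromide positive control.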

A short description of assay [3]: Cell Viability - LYMP2-012 (AID 982).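 Note: cellular ATP by luciferase luminescence where a drop means cytotoxicity; cells exposed to compound for one day before reading; nearly all actives have a fitted effect of over 55% in size.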
Assay [4] is described as follows: Cell Viability - LYMP2-014 (AID 983). Note: nearly all actives have a fitted effect of over 50% in size. The method, boiled down:
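LYMP2-014 human lymphoblastoid cells, 2500/well, treated 24 h at 37 C in complete medium; viability by CellTiter-Glo ATP luminescence after 30 min at room temperature. AC50 from Hill fits of qHTS concentration-response; tetraoctylammonium bromide positive control.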

Assay [5] is described as follows: Cell Viability - LYMP2-018 (AID 985).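 Note: compound exposure lasted 24 hr at 37 °C; nearly all actives have a fitted effect of over 50% in size.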 The method, boiled down:
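Human lymphoblastoid LYMP2-018 cells, 2500/well, settled 5 hr at 37 C then exposed to compound 24 hr at 37 C; intracellular ATP measured by CellTiter-Glo luminescence. AC50 from Hill-equation concentration-response fits.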

Assay [6] in a line: Cell Viability - LYMP2-020 (AID 986). Note: nearly all actives have a fitted effect of over 55% in size. The method, boiled down: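 Human lymphoblastoid LYMP2-020 cells (2500/well) preincubated 5 h at 37 C, then treated 24 h at 37 C. Viability measured as intracellular ATP by CellTiter-Glo luminescence after 30 min at room temperature; AC50 from Hill fits.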
The nature of assay [7]: Cell Viability - LYMP2-022 (AID 987). Note: nearly all actives have a fitted effect of over 55% in size. The method, boiled down:
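LYMP2-022 lymphoblastoid cells (2500/well, complete medium) were treated with compounds for 24 hours at 37 C; intracellular ATP was then read by CellTiter-Glo luminescence after 30 min at room temperature. AC50 values were derived from Hill-equation fits.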

Assay [8] can be described thus: Cell Viability - LYMP2-024 (AID 988). Note: nearly all actives have a fitted effect of over 60% in size. The method, boiled down: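 Human lymphoblastoid LYMP2-024 cells (2500/well) rested 5 hr, then treated with compound for 24 hr at 37 C in complete medium. Viability was measured as intracellular ATP by CellTiter-Glo luminescence. AC50 values came from Hill-equation fits.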
Assay [9] can be described thus: Cell Viability - LYMP2-026 (AID 989). Note: nearly all actives have a fitted effect of over 50% in size. The method, boiled down: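 Human lymphoblastoid LYMP2-026 cells, 2500/well, exposed to compound 24 h at 37 C in complete medium. Viability as intracellular ATP by CellTiter-Glo luminescence; AC50 from Hill fits of qHTS concentration-response.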
A short description of assay [10]: Cell Viability - LYMP1-002 - Assay at 24 hr (AID 993). The method in brief:
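Human lymphoblastoid LYMP1-002 cells (2500/well) treated 24 h at 37 °C; viability as intracellular ATP by CellTiter-Glo luminescence. Tetraoctylammonium bromide as positive control; AC50 from Hill-equation fits of qHTS concentration-response.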

Another assay relates to 7G8. The assay is described as follows: qHTS profiling for inhibitors of Plasmodium falciparum proliferation (AID 504749). Note: nearly all actives have a fitted effect of over 60% in size. Note: potency is the fitted concentration of half-maximal effect. The note with it: P. falciparum in erythrocytes, SYBR Green DNA, 72 h; series mostly up to 28.7 µM. The method, boiled down:
(§1)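 Infected RBCs, 0.3% parasitemia/2.5% Hct final; cpd 72 h, 37 C, 5% CO2; lysis buffer with saponin/triton/SYBR Green I, o/n RT dark; FI 485/535; norm. to artemisinin (0.29 uM) and DMSO.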
On the technique in general: Quantitative high-throughput screening tests each substance at several concentrations.

The test system of a further assay is CP191. The description is as above. Particulars: P. falciparum in erythrocytes, SYBR Green DNA, 72 h; series mostly up to 28.7 µM. The method in brief: as §1
In another assay the test system is CP262. Described as above. The note with it: P. falciparum in erythrocytes, SYBR Green DNA, 72 h; series mostly up to 28.7 µM. The method in brief: as §1
The test system of the next assay is CP265. The assay is described as above. The note with it: P. falciparum in erythrocytes, SYBR Green DNA, 72 h; series mostly up to 28.7 µM. The method, boiled down:
as §1

The test system of another assay is CP305. The description is as above. Particulars: P. falciparum in erythrocytes, SYBR Green DNA, 72 h; series mostly up to 28.7 µM. The method, boiled down: as §1
A further assay deals with CP315. Described as above. The note with it: P. falciparum in erythrocytes, SYBR Green DNA, 72 h; series mostly up to 28.7 µM. The method, boiled down:
as §1

The subject of a further assay is CP329. The assay is described as above. Particulars: P. falciparum in erythrocytes, SYBR Green DNA, 72 h; series mostly up to 28.7 µM. The method in brief:
as §1

The subject of another assay is CP335. The assay is described as above. Particulars: P. falciparum in erythrocytes, SYBR Green DNA, 72 h; series mostly up to 28.7 µM. The method, boiled down: as §1
A further assay deals with PC15. The description is as above. The note with it: P. falciparum in erythrocytes, SYBR Green DNA, 72 h; series mostly up to 28.7 µM. The method in brief:
as §1

In another assay the test system is W2. The assay is described as above. Particulars: P. falciparum in erythrocytes, SYBR Green DNA, 72 h; series mostly up to 28.7 µM. The method in brief: as §1

Records with an inconclusive call do not appear. The source made the active and inactive calls. Calls come from the whole dose curve; as a rule, active = well fitted curve in the direction sought with a large enough effect; inconclusive = small, poorly fitted or top-dose-only effect, or another doubt; inactive = no such curve, though single readings can be large; an effect the other way counts as inactive or inconclusive. Bridge positions count the residues as written; N and C are the ends. Square brackets hold non-standard residues; d marks the D form. Peptide text beside a SMILES is read from it. * marks the point of attachment. Octanoyl(6-Me) = CCC(C)CCCCC(=O)*; Dab = NCC[CH](N)C(=O)O

On to `O=C(O)c1ccccc1C(c1ccc(O)cc1)c1ccc(O)cc1`, for which the Potency result in [1], in assay [2], in assay [3], in assay [4], in assay [5] and in assay [6] was “inactive” in each case. For the same compound, the Potency result in [7], in [8], in [9] and in assay [10] was “inactive” each time.
With `O=NCc1ccc([N+](=O)[O-])o1`, the Potency was 8.91 µM (active) in the assay on 7G8 and 6.01 µM (active) in the assay with W2. Further, the Potency entry with CP191, in the assay with CP262, with CP265, with CP305, with CP315 and in the assay on CP329 was “inactive” each time. In addition, the Potency entry with CP335 and in the assay with PC15 was “inactive” each time.
Consider `O=S(=O)(O)c1ccccc1`, for which the Potency result in assay [1], in assay [2], in assay [3], in assay [4], in assay [5] and in assay [6] was “inactive” each time. The Potency result in [7], in assay [8], in assay [9] and in [10] was “inactive” each time.
Turning to `c1ccc2scnc2c1`, the Potency entry in assay [1], in assay [2], in [3], in assay [4], in assay [5] and in assay [6] was “inactive” in each case. The Potency result in assay [7], in assay [8], in assay [9] and in assay [10] was “inactive” throughout.
For the compound `CCC(C)CCCCC(=O)NC(CCN)C(=O)NC(C(=O)NC(CCN)C(=O)NC1CCNC(=O)C(C(C)O)NC(=O)C(CCN)NC(=O)C(CCN)NC(=O)C(CC(C)C)NC(=O)C(Cc2ccccc2)NC(=O)C(CCN)NC1=O)C(C)O` (stereo not drawn) ({Octanoyl(6-Me)}-[Dab]T[Dab][Dab][Dab]FL[Dab][Dab]T; lactam 4-C; configuration not given here), the Potency entry in the assay with 7G8, in the assay with CP191, in the assay with CP262, in the assay with CP305, in the assay on CP315 and with CP329 was “inactive” each time. In addition, the Potency result with CP335, in the assay on PC15 and in the assay on W2 was “inactive” throughout.
Consider `CC1CCC(C(C)C)C(OC(=O)c2ccccc2O)C1` (stereo not drawn), for which the Potency entry in the assay on 7G8, with CP191, in the assay on CP262, with CP265, with CP305 and in the assay with CP315 was “inactive” throughout. Moreover, the Potency result in the assay with CP329, in the assay with CP335, in the assay with PC15 and in the assay on W2 was “inactive” each time.
Consider `CCN1/C(=C/C=C/C=C/c2sc3ccccc3[n+]2CC)Sc2ccccc21`, for which the Potency was 0.891 µM (active) in the assay with 7G8; 3.55 µM (active) in the assay with CP191; 5.01 µM (active) with CP265; 10.7 µM (active) with CP305; 12 µM (active) in the assay on CP315; 6.75 µM (active) in the assay with CP329. Moreover, the Potency was 1.07 µM (active) with CP335, 4.47 µM (active) with PC15 and 1.51 µM (active) with W2. For the same compound, the Potency entry with CP262 was “inactive”.
Consider `CC(=O)O[C@@]12CO[C@@H]1C[C@H](O)[C@@]1(C)C(=O)[C@H](O)C3=C(C)[C@@H](OC(=O)C(O)[C@@H](NC(=O)OC(C)(C)C)c4ccccc4)C[C@@](O)([C@@H](OC(=O)c4ccccc4)[C@H]21)C3(C)C` (stereo partly drawn), for which the Potency was 0.398 µM (active) in the assay on 7G8; 0.0282 µM (active) with CP191; 0.0338 µM (active) in the assay with CP262; 0.0794 µM (active) in the assay with CP265; 0.0426 µM (active) in the assay on CP305; 0.0338 µM (active) with CP315. Further, the Potency in the assay on CP329 was 0.0338 µM (active); with CP335, 0.0213 µM (active); in the assay on PC15, 5.62 µM (active); in the assay with W2, 0.0151 µM (active).
`Cc1cc(CC(C)CC(C)(C)C)n(O)c(=O)c1` (stereo not drawn): the Potency with 7G8 is 2.82 µM (active); in the assay on CP191, 1.12 µM (active); in the assay with CP262, 3.38 µM (active); in the assay on CP265, 2.82 µM (active); in the assay on CP305, 2.39 µM (active); in the assay on CP315 it was 3.38 µM (active). Moreover, the Potency in the assay on CP329 was 1.9 µM (active); in the assay with CP335, 1.69 µM (active); in the assay on PC15, 5.01 µM (active); in the assay on W2 it was 2.13 µM (active).
In the case of `CCC(=O)O[C@@H](OP(=O)(CCCCc1ccccc1)CC(=O)N1C[C@H](C2CCCCC2)C[C@H]1C(=O)O)C(C)C` (stereo partly drawn), in the assay on 7G8, the Potency is 12.6 µM (active). Also, the Potency entry with CP191, with CP262, in the assay with CP265, with CP305, with CP315 and with CP329 was “inactive” each time. In addition, the Potency result in the assay with CP335 and in the assay with PC15 was “inactive” in each case.
Consider `CO[C@@H]1[C@@H](OC2OC(C)C(OC3CC(C)(O)C(OC(=O)CC(C)C)C(C)O3)C(N(C)C)C2O)[C@@H](CC=O)C[C@@H](C)C(=O)/C=C\C2O[C@H]2C[C@@H](C)OC(=O)C[C@H]1OC(C)=O` (stereo partly drawn), for which the Potency with 7G8 was 8.91 µM (active); with CP191 it was 11.2 µM (active); with CP265, 11.2 µM (active); in the assay on CP335, 6.75 µM (active); with W2, 1.69 µM (active).
For `O=C1CCc2ccccc2O1`, the Potency result in assay [1], in [2], in assay [3], in [4], in [5] and in assay [6] was “inactive” throughout. In addition, the Potency result in assay [7], in [8], in [9] and in assay [10] was “inactive” each time.
